aSyn 5UTR act – Activators working through SNCA 5'UTR binding (MLPCN); alpha-synuclein 5'UTR reporter, activators screen; activity score, % (tested at 7.5 µM), hits read low; actives 7.1% (n = 300,000); AID 1814; in the data active means activity score below about -60%
* hit, by the source's call. A selection follows.

Screening C=CCN1C(=O)CS/C1=N\N=C\c1cccc([N+](=O)[O-])c1 returned aSyn 5UTR act -72.7*.
`COc1ccc(OCc2cc(C(=O)N3C[C@@H](C)O[C@@H](C)C3)no2)c(Cl)c1` gave aSyn 5UTR act -66.7*.
Screening COc1ccc(C(=O)c2c(C(F)(F)F)oc3c2C(=O)c2ccccc2C3=O)cc1 returned aSyn 5UTR act 109.0.
COc1ccc2c(c1)CC/C(=C/c1ccco1)C2=O was read as aSyn 5UTR act -160.4*.
Screening COc1ccc2cc(-c3csc(-c4cccnc4)n3)ccc2c1 returned aSyn 5UTR act -250.9*.
For NS(=O)(=O)c1cc2c(cc1Cl)NC(C1C[C@H]3C=C[C@@H]1C3)NS2(=O)=O (stereo partly drawn) the results were aSyn 5UTR act -79.7*.
Screening Cc1ccc(C(=O)NC(C)C2CC3CCC2C3)c(C)c1 (stereo not drawn) returned aSyn 5UTR act -101.8*.
For CCOC(=O)c1ccc(NC(=O)c2ccnn2C)cc1 the results were aSyn 5UTR act -159.2*.
For O=C(CCl)N(C/C=C/c1ccccc1)c1ccc2c(c1)OCCO2 the results were aSyn 5UTR act -80.6*.
`O=C(/C=C/c1cccnc1)c1cccc(O)c1` gave aSyn 5UTR act -88.2*.
For CCOC(=O)c1ccc(NC(=O)Nc2ccc(F)cc2)cc1 the results were aSyn 5UTR act -106.1*.
For CCOC(=O)c1cc(-c2ccccc2)nn1Cc1cc(CC)no1 the results were aSyn 5UTR act -100.2*.
For COc1ccc(-c2cc(=O)c3ccccc3o2)cc1 the results were aSyn 5UTR act -216.0*.
`COc1cc(C)ccc1OCc1cc(C(=O)N2CCC(c3ccc(F)cc3)C2)no1` (stereo not drawn) gave aSyn 5UTR act -175.5*.
`Cc1ccc(NC(=O)Nc2cnccn2)cc1Cl` gave aSyn 5UTR act -74.2*.
`O=C1CCC(=O)N1c1ccc(-c2nc3ccccc3s2)cc1` gave aSyn 5UTR act -119.8*.
Screening Fc1cccc(Cn2ccc(-c3ccc4c(c3)OCO4)n2)c1 returned aSyn 5UTR act -96.6*.
O=C(c1cc([N+](=O)[O-])ccc1N1CCCCC1)N1CCc2ccccc21 was read as aSyn 5UTR act 81.2.
Screening O=C(Nc1ccccc1F)Nc1ccccc1Br returned aSyn 5UTR act -106.1*.
`COc1ccc(CCN(C)C(=O)CCc2nnc(-c3ccccc3)o2)cc1OC` gave aSyn 5UTR act -86.1*.
`O=C(NC(=S)Nc1cccc([N+](=O)[O-])c1)c1ccco1` gave aSyn 5UTR act -113.1*.
`C/C(=N\Nc1nc2ccccc2c(=O)n1O)c1ccco1` gave aSyn 5UTR act -119.4*.
For Cc1csc(N/N=C/c2c(F)cccc2Cl)n1 the results were aSyn 5UTR act -74.2*.
Screening CCn1c(C)nc2cc(C(=O)OC(C(F)(F)C(F)F)C(F)(F)C(F)F)ccc21 returned aSyn 5UTR act -72.8*.
Screening CC(=O)Cc1nsc(Nc2ccc3c(c2)OCCO3)n1 returned aSyn 5UTR act -124.9*.
For Cc1ccc2nc(-c3cc(-c4ccccc4)no3)cn2c1 the results were aSyn 5UTR act 85.8.
Screening Cc1cc(=O)n2[nH]c(-c3ccc(F)cc3)cc2n1 returned aSyn 5UTR act -64.4*.
Screening Cc1ccc(/C=C2\CCC(C3CCCC3)C2=O)cc1 (stereo not drawn) returned aSyn 5UTR act -105.1*.
O=C(Nc1ccc2c(c1)CCC2)C1CCCN(c2ncccn2)C1 (stereo not drawn) was read as aSyn 5UTR act -156.8*.
CC1(c2ccc([N+](=O)[O-])cc2)Nc2ccccc2S1 (stereo not drawn) was read as aSyn 5UTR act -83.2*.
For O=c1sc(Nc2ccccc2)nc2ccsc12 the results were aSyn 5UTR act -111.4*.
`O=C(Nc1ccc(NC(=O)c2ccco2)cc1)c1ccc2c(c1)OCCO2` gave aSyn 5UTR act 60.9.
Screening O=C(NCc1ccccc1)c1cccc(COc2cc(Cl)ccc2Cl)c1 returned aSyn 5UTR act -143.0*.
CC(=O)c1cnc(Nc2ccc(C)cc2)s1 was read as aSyn 5UTR act -121.7*.
`O=C(Nc1nccs1)c1ccc(-c2ccc(Cl)cc2Cl)o1` gave aSyn 5UTR act -149.2*.
For COc1ccc(C(=O)Nc2ccc(Cl)cn2)cc1Cl the results were aSyn 5UTR act -181.5*.
For CCC(=O)c1ccc(SC(=O)N(C)C)cc1O the results were aSyn 5UTR act -67.6*.
`Cc1ccc(NC(=S)NCCCN2CCOCC2)cc1` gave aSyn 5UTR act -63.5*.
`CC(=O)Nc1cc(-c2ccc(Cl)cc2)[nH]n1` gave aSyn 5UTR act -141.4*.
For CCCCCCc1cc2cc(C(=O)Nc3cccc(OC)c3)c(=O)oc2cc1O the results were aSyn 5UTR act 62.8.
`CCc1c(C)[nH]c(C(=O)OCc2ccccc2)c1C` gave aSyn 5UTR act -74.7*.
COc1ccccc1-c1cc(C(=O)Nc2cccnc2)no1 was read as aSyn 5UTR act 54.7.
`C/C(=N\NC(=O)c1c[nH]c2ccccc12)c1ccccn1` gave aSyn 5UTR act 71.7.
For CCOc1ccccc1C(=O)Nc1cccc(-c2ccc(N3CCOCC3)nn2)c1 the results were aSyn 5UTR act -127.2*.
Screening CCCc1ccc(OCC(=O)Nc2cc(S(=O)(=O)CC)ccc2O)cc1 returned aSyn 5UTR act -170.6*.
CCOc1ccc(-c2cc(CCCC(=O)NCCCOC)no2)cc1 was read as aSyn 5UTR act 86.7.
COc1ccccc1C(=O)Nc1ccc2oc(-c3ccc(F)cc3)nc2c1 was read as aSyn 5UTR act -201.4*.
For COC(=O)c1nc(NC(=S)NC(=O)c2cccs2)sc1C the results were aSyn 5UTR act -80.5*.
For CCN(CC)S(=O)(=O)c1ccc2oc(Nc3ccccc3)nc2c1 the results were aSyn 5UTR act -128.8*.
Screening CC(C)c1nnc(NC(=O)c2ccc3ccccc3c2)s1 returned aSyn 5UTR act -64.4*.
Screening CC(=O)Nc1ccc(OS(=O)(=O)c2ccc([N+](=O)[O-])cc2)cc1 returned aSyn 5UTR act -115.0*.
Screening O=C(CSc1ccc(-c2ccc(-n3cccn3)cc2)nn1)Nc1ccccc1F returned aSyn 5UTR act -141.4*.
Screening O=C(/C=C/c1ccc2c(c1)OCO2)NCc1ccco1 returned aSyn 5UTR act -68.1*.
For CC(=O)c1cccc(NC(=S)NC(=O)CC(C)(C)C)c1 the results were aSyn 5UTR act -134.5*.
CC(C)N(C(=O)CSc1ncnc2sc(-c3ccccc3)cc12)C(C)C was read as aSyn 5UTR act -87.8*.
Screening O=C(Nc1ccccc1F)C1COc2ccccc2O1 (stereo not drawn) returned aSyn 5UTR act -90.8*.
Screening Cc1cccc(NC(=O)c2ccoc2C)n1 returned aSyn 5UTR act -86.1*.
O=C(O)c1ccccc1-c1ncc(-c2ccccc2)o1 was read as aSyn 5UTR act -136.6*.
For COc1ccc(C(=O)/C=C/Nc2cc(C)on2)cc1 the results were aSyn 5UTR act -93.6*.
For CC(=O)c1c(C)oc2c1C(=O)c1ccccc1C2=O the results were aSyn 5UTR act -62.1*.
For Cc1ccc(NN=C2c3ccccc3-c3ccccc32)cc1 the results were aSyn 5UTR act -211.8*.
Cc1cccc(NC(=O)c2ccc3c(c2)OCCO3)n1 was read as aSyn 5UTR act -83.9*.
